# Paper PMC7862700, “An all-to-all approach to the identification of sequence-specific readers for epigenetic DNA modifications on cytosine”
# What was measured:
# Experiment in all cases: DAPPL (digital affinity profiling via proximity ligation, sequencing); 10 mM Tris-HCl pH 7.5, 50 mM NaCl, 1 mM DTT, 4% glycerol, room temperature, 30 min; GST-TFs on glutathione beads, 16-mer random dsDNA library, 0.1% formaldehyde crosslink after washing; high values mean tight binding
# Settings in all cases: protein: recombinant; tags: N-terminal GST; dsDNA, one strand shown
# FLI1 = molecular target: T1, FLI1 (Homo sapiens, UniProt Q01543 1-452)
# T1 sequence: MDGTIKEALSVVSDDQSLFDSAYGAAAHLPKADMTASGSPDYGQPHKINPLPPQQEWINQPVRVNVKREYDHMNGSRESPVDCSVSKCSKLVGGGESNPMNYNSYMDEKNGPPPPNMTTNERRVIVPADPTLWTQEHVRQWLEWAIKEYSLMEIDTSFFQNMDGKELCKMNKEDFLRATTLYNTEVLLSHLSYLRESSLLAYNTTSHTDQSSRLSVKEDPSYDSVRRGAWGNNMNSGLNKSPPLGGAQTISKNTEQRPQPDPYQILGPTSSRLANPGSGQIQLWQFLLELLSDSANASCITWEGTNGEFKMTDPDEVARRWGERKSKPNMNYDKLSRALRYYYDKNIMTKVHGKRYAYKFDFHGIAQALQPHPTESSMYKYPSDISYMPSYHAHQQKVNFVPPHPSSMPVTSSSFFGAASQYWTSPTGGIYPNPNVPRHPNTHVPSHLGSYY
# In short: (§1)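 Sequencing on an Illumina NextSeq500 followed washing, crosslinking with 0.1% formaldehyde, proximity ligation (BsaI/T4 ligase, 1 h, 37 °C) and PCR amplification of pools that had been incubated for 30 min at room temperature with 200 nmole of a random double-stranded 16-mer DNA library in Tris/NaCl/DTT/glycerol buffer. Each pool held DNA-barcoded human transcription factors, expressed in yeast as GST fusions and captured on glutathione beads, plus a tag-only sample. Binding signal is a hexamer's read frequency for a factor divided by its frequency in the tag-only sample.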
# ELK1 = molecular target: T2, ELK1 (Homo sapiens, UniProt P19419 1-428)
# T2 sequence: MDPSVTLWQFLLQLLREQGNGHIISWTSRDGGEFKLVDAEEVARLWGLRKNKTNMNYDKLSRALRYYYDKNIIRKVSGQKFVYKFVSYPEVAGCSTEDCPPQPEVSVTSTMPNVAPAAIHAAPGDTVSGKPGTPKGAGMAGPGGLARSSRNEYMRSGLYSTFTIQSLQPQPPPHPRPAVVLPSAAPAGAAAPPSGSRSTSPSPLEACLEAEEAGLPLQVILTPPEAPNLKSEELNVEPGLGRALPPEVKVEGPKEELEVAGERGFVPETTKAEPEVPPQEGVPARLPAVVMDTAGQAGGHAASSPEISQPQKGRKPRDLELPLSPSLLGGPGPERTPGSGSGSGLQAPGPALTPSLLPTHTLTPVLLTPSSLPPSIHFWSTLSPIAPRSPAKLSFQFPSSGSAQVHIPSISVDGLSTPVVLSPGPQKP
# In short: as §1
# GABPA = molecular target: T3, GABPA (Homo sapiens, UniProt Q06546 1-454)
# T3 sequence: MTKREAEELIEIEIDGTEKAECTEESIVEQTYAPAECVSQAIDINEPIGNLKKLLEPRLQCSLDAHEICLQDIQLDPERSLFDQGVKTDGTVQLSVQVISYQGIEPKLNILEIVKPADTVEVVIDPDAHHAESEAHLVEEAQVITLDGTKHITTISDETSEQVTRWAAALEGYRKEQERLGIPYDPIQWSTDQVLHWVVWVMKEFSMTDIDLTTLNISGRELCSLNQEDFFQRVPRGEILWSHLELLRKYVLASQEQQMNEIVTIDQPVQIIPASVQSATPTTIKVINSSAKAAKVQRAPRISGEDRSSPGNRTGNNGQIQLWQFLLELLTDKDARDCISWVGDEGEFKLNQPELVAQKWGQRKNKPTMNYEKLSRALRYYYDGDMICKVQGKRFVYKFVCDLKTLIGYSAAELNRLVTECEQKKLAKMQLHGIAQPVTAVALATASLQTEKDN
# In short: as §1
# ERG = molecular target: T4, ERG (Homo sapiens, UniProt P11308 1-479)
# T4 sequence: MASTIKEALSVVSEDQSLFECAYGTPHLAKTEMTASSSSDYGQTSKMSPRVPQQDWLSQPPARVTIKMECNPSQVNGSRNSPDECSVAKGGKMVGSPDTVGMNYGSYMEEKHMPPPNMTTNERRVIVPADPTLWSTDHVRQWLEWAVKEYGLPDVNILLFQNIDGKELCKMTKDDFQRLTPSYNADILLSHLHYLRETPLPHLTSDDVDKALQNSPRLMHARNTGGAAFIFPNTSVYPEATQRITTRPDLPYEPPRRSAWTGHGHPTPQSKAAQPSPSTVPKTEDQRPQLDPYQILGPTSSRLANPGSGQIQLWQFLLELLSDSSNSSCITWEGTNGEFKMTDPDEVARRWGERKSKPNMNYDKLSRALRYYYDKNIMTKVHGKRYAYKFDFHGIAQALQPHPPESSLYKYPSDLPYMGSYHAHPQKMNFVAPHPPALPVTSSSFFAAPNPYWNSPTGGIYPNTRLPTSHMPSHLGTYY
# In short: as §1
# ELF1 = ELF1 (Homo sapiens, UniProt P32519 1-619)
# ELF1, sequence (P32519 whole entry): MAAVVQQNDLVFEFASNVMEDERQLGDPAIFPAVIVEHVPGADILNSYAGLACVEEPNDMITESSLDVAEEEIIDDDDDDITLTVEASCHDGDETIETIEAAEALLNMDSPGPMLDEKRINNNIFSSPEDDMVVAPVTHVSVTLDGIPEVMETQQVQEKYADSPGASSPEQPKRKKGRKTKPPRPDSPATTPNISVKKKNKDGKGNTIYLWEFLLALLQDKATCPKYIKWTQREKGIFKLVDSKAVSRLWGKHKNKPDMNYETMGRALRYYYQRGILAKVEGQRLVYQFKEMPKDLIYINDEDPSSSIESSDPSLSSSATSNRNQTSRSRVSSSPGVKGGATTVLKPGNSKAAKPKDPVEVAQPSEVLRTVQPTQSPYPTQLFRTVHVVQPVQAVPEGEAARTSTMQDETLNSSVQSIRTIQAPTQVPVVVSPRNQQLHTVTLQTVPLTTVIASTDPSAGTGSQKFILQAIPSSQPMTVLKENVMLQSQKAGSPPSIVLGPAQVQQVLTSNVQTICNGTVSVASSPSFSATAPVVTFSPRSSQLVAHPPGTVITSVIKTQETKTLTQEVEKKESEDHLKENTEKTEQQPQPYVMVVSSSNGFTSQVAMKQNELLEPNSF
# In short: as §1
# EHF = molecular target: T5, EHF (Homo sapiens, UniProt Q9NZC4 1-300)
# T5 sequence: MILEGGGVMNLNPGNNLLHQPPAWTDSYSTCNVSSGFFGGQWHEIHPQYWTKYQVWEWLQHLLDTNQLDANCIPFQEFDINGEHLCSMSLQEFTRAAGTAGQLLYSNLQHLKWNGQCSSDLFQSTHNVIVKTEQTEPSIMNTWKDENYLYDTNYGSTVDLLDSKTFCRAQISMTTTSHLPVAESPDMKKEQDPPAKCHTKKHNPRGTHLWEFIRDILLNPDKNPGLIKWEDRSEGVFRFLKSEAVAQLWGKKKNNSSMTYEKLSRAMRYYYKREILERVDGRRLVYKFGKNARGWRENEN
# In short: as §1
# SPI1 = SPI1 (Homo sapiens, UniProt P17947 1-270)
# In short: as §1
# SPIB = SPIB (Homo sapiens, UniProt Q01892 1-262)
# SPIB, sequence (Q01892 whole entry): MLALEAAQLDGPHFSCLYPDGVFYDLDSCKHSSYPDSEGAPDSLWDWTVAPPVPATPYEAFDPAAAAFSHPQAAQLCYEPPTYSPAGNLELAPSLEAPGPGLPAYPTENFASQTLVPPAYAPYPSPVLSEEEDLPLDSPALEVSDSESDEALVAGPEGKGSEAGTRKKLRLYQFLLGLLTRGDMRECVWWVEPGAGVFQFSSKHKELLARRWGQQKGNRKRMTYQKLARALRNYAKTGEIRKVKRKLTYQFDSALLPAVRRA
# In short: as §1
# ELK3 = molecular target: T6, ELK3 (Homo sapiens, UniProt P41970 1-407)
# T6 sequence: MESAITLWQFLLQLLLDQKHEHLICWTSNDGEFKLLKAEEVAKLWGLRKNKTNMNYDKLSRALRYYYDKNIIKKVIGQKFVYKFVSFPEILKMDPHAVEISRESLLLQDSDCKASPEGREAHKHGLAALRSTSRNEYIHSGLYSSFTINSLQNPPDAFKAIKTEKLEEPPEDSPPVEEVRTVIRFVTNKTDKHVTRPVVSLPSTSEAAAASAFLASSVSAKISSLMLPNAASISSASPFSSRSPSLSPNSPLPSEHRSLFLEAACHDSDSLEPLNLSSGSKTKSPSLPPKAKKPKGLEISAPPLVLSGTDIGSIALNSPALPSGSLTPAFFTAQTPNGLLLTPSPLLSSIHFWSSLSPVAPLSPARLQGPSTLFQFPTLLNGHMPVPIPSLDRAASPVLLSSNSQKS
# In short: as §1
# FEV = molecular target: T7, FEV (Homo sapiens, UniProt Q99581 1-238)
# T7 sequence: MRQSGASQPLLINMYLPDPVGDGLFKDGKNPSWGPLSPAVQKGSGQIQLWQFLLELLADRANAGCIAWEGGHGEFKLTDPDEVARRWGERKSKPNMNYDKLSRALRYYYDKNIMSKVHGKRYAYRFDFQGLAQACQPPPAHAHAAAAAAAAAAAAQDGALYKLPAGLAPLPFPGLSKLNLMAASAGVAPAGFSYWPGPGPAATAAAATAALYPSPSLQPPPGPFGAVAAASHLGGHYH
# In short: as §1
# ETV5 = ETV5 (Homo sapiens, UniProt P41161 1-510)
# ETV5, sequence (P41161 whole entry): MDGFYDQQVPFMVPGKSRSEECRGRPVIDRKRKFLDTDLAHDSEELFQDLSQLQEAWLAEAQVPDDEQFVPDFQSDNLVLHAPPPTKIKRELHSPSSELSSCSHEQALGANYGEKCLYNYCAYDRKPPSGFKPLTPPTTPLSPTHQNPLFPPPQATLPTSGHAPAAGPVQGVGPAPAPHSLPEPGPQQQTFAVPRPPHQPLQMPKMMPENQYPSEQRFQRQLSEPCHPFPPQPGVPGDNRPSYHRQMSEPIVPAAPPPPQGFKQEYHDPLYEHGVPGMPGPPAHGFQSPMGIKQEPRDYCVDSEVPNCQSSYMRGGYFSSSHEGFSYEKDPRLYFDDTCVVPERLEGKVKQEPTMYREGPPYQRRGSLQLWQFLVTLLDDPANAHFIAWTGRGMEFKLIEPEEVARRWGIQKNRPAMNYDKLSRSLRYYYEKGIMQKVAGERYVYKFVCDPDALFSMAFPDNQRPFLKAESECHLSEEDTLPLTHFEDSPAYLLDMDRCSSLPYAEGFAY
# In short: as §1
# ELF4 = ELF4 (Homo sapiens, UniProt Q99607 1-663)
# ELF4, sequence (Q99607 whole entry): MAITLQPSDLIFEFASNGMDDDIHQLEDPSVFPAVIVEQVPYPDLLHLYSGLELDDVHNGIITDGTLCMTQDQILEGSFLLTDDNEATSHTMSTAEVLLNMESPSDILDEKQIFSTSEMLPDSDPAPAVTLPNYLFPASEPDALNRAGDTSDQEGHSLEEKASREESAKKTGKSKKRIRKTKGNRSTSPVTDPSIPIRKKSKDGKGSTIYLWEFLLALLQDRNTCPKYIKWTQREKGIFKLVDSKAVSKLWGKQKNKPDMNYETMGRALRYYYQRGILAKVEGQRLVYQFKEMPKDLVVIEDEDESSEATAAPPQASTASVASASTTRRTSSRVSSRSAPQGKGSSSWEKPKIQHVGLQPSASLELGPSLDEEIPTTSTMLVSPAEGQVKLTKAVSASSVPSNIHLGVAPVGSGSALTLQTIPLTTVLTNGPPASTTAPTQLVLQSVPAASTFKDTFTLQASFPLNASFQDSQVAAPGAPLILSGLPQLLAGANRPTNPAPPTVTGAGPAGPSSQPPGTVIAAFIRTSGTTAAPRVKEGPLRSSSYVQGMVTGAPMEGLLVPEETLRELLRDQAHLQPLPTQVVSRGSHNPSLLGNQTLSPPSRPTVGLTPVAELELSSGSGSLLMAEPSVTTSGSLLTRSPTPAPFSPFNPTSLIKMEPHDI
# In short: as §1
# ETV1 = ETV1 (Homo sapiens, UniProt P50549 1-477)
# ETV1, sequence (P50549 whole entry): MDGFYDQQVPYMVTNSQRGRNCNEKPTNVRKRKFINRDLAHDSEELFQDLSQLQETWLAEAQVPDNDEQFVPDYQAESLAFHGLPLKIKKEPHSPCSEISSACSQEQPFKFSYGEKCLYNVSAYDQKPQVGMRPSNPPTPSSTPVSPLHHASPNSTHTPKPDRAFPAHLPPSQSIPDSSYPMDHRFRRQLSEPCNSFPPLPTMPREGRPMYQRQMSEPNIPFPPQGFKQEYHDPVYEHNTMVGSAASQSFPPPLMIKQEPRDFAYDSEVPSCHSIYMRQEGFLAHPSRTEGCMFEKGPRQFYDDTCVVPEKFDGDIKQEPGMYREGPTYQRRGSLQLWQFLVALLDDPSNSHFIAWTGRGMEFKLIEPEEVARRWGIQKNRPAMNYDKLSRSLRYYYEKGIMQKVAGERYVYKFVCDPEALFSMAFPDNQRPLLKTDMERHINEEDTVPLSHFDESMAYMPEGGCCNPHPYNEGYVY
# In short: as §1
# ERF = molecular target: T8, ERF (Homo sapiens, UniProt P50548 1-548)
# T8 sequence: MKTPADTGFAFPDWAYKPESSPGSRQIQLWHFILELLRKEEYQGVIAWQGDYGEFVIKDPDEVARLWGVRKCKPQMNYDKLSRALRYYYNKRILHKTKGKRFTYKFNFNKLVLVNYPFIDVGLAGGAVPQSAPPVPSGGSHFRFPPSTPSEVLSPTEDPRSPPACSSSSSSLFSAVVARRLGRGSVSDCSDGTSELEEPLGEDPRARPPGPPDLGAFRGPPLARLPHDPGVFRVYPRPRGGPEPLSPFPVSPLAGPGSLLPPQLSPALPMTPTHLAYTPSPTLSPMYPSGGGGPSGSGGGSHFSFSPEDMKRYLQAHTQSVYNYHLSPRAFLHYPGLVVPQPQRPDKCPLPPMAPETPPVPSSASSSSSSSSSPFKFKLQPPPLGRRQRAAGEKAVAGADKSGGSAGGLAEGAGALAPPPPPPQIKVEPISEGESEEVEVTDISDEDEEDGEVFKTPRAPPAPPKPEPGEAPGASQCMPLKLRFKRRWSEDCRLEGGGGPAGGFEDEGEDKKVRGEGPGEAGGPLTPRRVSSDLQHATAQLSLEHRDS
# In short: as §1
# ETV3L = molecular target: T9, ETV3L (Homo sapiens, UniProt Q6ZN32 1-361)
# T9 sequence: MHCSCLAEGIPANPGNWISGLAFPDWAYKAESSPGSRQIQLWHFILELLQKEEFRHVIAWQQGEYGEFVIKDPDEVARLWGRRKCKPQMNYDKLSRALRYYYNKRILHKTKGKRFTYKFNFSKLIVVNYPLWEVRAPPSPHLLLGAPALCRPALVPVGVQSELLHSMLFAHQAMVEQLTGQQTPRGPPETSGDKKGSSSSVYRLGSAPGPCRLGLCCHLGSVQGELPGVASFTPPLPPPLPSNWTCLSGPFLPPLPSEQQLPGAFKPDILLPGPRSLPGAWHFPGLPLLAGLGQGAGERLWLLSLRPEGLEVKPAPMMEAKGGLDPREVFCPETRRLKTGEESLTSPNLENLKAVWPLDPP
# In short: as §1
# ETS2 = molecular target: T10, ETS2 (Homo sapiens, UniProt P15036 1-469)
# T10 sequence: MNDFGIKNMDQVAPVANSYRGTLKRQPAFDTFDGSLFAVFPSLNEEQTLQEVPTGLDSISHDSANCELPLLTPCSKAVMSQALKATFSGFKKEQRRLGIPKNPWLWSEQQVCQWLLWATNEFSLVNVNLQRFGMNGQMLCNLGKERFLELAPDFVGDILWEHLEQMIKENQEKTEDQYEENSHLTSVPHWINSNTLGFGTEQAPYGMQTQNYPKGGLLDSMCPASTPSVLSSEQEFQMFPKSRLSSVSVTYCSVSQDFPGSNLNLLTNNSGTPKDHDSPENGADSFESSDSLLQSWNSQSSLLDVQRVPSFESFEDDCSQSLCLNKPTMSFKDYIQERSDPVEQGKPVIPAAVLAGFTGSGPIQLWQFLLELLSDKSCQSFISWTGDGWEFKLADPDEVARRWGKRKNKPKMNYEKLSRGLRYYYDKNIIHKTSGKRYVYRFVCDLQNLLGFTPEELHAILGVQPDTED
# In short: as §1
# SPDEF = molecular target: T11, SPDEF (Homo sapiens, UniProt O95238 1-335)
# T11 sequence: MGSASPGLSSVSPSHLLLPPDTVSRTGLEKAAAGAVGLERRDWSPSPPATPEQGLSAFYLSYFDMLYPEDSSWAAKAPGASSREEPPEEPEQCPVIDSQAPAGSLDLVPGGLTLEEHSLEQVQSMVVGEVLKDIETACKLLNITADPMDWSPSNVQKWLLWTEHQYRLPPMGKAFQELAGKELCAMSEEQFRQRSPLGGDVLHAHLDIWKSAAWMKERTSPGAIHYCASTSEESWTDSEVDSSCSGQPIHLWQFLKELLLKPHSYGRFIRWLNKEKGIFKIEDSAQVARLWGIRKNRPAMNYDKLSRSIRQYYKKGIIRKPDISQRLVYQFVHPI
# In short: as §1
# ETV3 = molecular target: T12, ETV3 (Homo sapiens, UniProt P41162-2 1-143)
# T12 sequence: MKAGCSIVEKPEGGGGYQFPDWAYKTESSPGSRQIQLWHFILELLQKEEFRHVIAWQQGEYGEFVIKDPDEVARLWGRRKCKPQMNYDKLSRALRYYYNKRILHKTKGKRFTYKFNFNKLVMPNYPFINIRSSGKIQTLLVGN
# In short: as §1
# ETV6 = ETV6 (Homo sapiens, UniProt P41212 1-452)
# ETV6, sequence (P41212 whole entry): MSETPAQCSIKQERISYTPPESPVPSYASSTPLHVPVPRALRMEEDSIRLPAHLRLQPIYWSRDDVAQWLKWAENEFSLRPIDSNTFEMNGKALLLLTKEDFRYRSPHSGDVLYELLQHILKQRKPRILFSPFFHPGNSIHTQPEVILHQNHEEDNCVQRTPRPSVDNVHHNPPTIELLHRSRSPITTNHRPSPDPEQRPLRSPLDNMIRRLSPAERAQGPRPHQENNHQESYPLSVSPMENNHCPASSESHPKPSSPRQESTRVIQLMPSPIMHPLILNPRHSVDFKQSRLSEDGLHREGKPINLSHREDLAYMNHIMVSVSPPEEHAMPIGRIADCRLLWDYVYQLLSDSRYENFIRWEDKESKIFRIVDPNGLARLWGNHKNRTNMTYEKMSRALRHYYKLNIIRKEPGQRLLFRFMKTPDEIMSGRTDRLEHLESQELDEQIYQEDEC
# In short: as §1
sequence,measurement,setting,value
TCATAC,binding signal,FLI1,"1.08 fold enrichment (6-mer frequency, TF over GST control)"
same,binding signal,ELK1,"1.1 fold enrichment (6-mer frequency, TF over GST control)"
same,binding signal,GABPA,"1.09 fold enrichment (6-mer frequency, TF over GST control)"
same,binding signal,ERG,"1.14 fold enrichment (6-mer frequency, TF over GST control)"
same,binding signal,ELF1,"1.15 fold enrichment (6-mer frequency, TF over GST control)"
same,binding signal,EHF,"1.02 fold enrichment (6-mer frequency, TF over GST control)"
same,binding signal,SPI1,"1.13 fold enrichment (6-mer frequency, TF over GST control)"
same,binding signal,SPIB,"1.16 fold enrichment (6-mer frequency, TF over GST control)"
same,binding signal,ELK3,"1.17 fold enrichment (6-mer frequency, TF over GST control)"
same,binding signal,FEV,"1.07 fold enrichment (6-mer frequency, TF over GST control)"
same,binding signal,ETV5,"1.02 fold enrichment (6-mer frequency, TF over GST control)"
same,binding signal,ELF4,"1.07 fold enrichment (6-mer frequency, TF over GST control)"
same,binding signal,ETV1,"1.14 fold enrichment (6-mer frequency, TF over GST control)"
same,binding signal,ERF,"1.2 fold enrichment (6-mer frequency, TF over GST control)"
same,binding signal,ETV3L,"1.13 fold enrichment (6-mer frequency, TF over GST control)"
same,binding signal,ETS2,"1.06 fold enrichment (6-mer frequency, TF over GST control)"
same,binding signal,SPDEF,"1.05 fold enrichment (6-mer frequency, TF over GST control)"
same,binding signal,ETV3,"1.01 fold enrichment (6-mer frequency, TF over GST control)"
same,binding signal,ETV6,"1.01 fold enrichment (6-mer frequency, TF over GST control)"
